# In the OligoGym collection:
# Target: SLC26A5
# Test: pooled miR-30 sensor sort-seq; sequence = guide strand
# Settings: shRNA
# Further: reference of the scale not given here.
row,Sequence,sensor-assay potency score (higher = more potent)
1,TAACATTCTGCAACACAGCAAC,-0.753
2,TTCTGCAACACAGCAACTGTAC,-0.438
3,TTAATGAGGCCAAACAACCTGC,-0.462
4,TTTCGTTTTAATGCATTGCTAT,-0.563
5,TTGTGTGTAGTCTTTCCTGGAG,-0.0771
6,TTGCATAGTAAATTGGTGCATT,-0.361
7,TAGTCTTTCCTGGAGGACCGGA,-0.913
8,TAAATCTTTGCATTTCCTCAGG,-0.693
9,TTGTCCTTTGTGTGTAGTCTTT,-0.811
10,TATCATCTGGTACTAATCGAAC,-1.32
11,TTTCCAAGGACTTTGTAGCTTG,-0.312
12,TATACAAGTCGCTATTTGCATA,-1.73

# Target: SLC26A8
# Test: as above
# Settings: shRNA
row,Sequence,sensor-assay potency score (higher = more potent)
1,TTATCCTGGATAATAGTCCTAG,-0.541
2,TTGATTTTTCTGAGACACGGAC,-0.723
3,TTAGGTAGTAAACATTTACAAA,-1.21
4,TTTACAAATGTAATTGAGCTGC,-0.345
5,TGAATTGTCATTCTTGTCTGTT,-0.0701
6,TTGAGCTTCATCTCTTTGGAGA,-0.991
7,TTGAATTGTCATTCTTGTCTGT,0.809
8,TAGTCCTAGCAATAGCACCAGT,-1.08
9,TTTTATATCTTGAATTGTCATT,-1.25
10,TAATCGATACATACACATCCAT,-0.25
11,TTTATTTTCAAATCGCTCTGTG,0.487
12,AATCGATACATACACATCCATT,-1.59

# Target: SLC27A5
# Test: as above
# Settings: shRNA
row,Sequence,sensor-assay potency score (higher = more potent)
1,TTGCAAGAAGTCCACCTGCGAC,-1.49
2,TAAACCACATCATCAGCTGTGG,-0.167
3,TACAGGATCACTGTCACGCCAT,-0.0663
4,TTCATCAGTTTGAACGTGCTGG,0.535
5,TTGTCCAGTACAAACAGAGGGT,-0.338
6,TAGTCCATTGCCCATTGCCAGG,-1.83
7,TATTCTGCCACTGCTACAGGGC,-0.565
8,TAGTTGACTAAGCCCATGTTGC,-0.878
9,TGTTGTAGTAAACGTCGCCCGA,-0.779
10,TATGTGTCCGGTCCTCTGGTTG,-1.24
11,TTGTAGTAAACGTCGCCCGATT,-1.15
12,TTGACTAAGCCCATGTTGCCTT,-0.405

# Target: SLC28A2
# Test: as above
# Settings: shRNA
row,Sequence,sensor-assay potency score (higher = more potent)
1,TTGGGAAGGAGACACAGTCAGC,-1.18
2,ATCTTCTTGAACAATCTGGCGT,-0.838
3,TTTGTTCTTGTATTGAGACAGT,-0.497
4,TTGGACAGTCTGTCCACTCTAC,0.142
